Compounds with a hit are over-represented: about 4.1% of the library has one in this group of screens.
hgDAF12 agonist: agonists of H. glycines DAF-12 nuclear receptor; HEK293 GAL4-hgDAF12 UAS-luciferase reporter, agonist luminescence; normalized to butyrate control; activation, % at 6.8 µM; 370,000 compounds, 1.8% hits; AID 687014;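 active = activation above a cutoff set at the mean of all screened compounds plus 3 SD, cut at about 10% in these data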;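 also: 0% = DMSO wells and 100% = sodium butyrate wells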
DAX1 inh-1: inhibitors of human orphan nuclear receptor DAX1 (NR0B1) | inhibition, % at 6.75 µM | AID 504766 | P51843 | HEK293 Gal4-DAX1 luciferase reporter, luminescence | 340,000 compounds, 0.99% hits;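 active = inhibition above the mean over all tested compounds plus 3 SD, cut at about 4.2% in these data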;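 also: 0% = DAX1-transfected cells with DMSO and 100% = empty-vector control cells with DMSO; inhibition shows as a rise in luminescence from relieved DAX1 repression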
Target sequence (P51843 207-470 limits assumed): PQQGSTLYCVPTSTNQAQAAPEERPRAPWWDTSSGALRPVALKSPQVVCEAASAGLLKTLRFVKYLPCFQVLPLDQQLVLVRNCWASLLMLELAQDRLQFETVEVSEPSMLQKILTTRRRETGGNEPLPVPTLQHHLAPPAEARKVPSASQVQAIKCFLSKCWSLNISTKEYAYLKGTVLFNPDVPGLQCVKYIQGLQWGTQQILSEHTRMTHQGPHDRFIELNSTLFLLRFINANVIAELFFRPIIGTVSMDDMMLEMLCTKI
ssDAF12 agonist: activates DAF-12 receptor from parasite S. stercoralis. HEK293 ssDAF-12/GRIP1 lit1-tk-luc reporter, luminescence; % of 3 µM dafachronic acid response. activation, % at 6.8 µM. 370,000 compounds, 1% hits;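 active = activation above the mean over all tested compounds plus 3 SD, cut at about 0.9% in these data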;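 also: 0% = DMSO-only wells and 100% = 3 µM delta7-dafachronic acid wells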
hcDAF-12 act: activates DAF-12 receptor from parasite H. contortus; HEK293 hcDAF-12 lit1-tk-luc reporter, luminescence; 0% DMSO, 100% Δ7-dafachronic acid; activation, % at 6.8 µM; 370,000 compounds, 1.4% hits; AID 652067;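 active = activation above the mean of all tested compounds plus 3 SD, cut at about 5.5% in these data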;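 also: 100% = response to 3 µM Δ7-dafachronic acid high control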
DAX1 inh-2: DAX1 (NR0B1) inhibition, primary screen. HEK293T StAR-luciferase reporter, SF-1/DAX-1 repression relief. 370,000 compounds, 1.1% hits. inhibition, % at 6.8 µM;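 active = inhibition above the mean over all tested compounds plus 3 SD, cut at about 3.6% in these data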;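 also: 0% = DAX-1 cells with DMSO and 100% = cells lacking DAX-1 with DMSO; higher inhibition means more luminescence from relief of DAX-1 repression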
The depositor's hits bear a star; . = no result given.

SMILES	hgDAF12 agonist	DAX1 inh-1	ssDAF12 agonist	hcDAF-12 act	DAX1 inh-2
COC(=O)c1c(-c2ccc(C)cc2)csc1NC(=O)c1c(-c2ccccc2)noc1C	-4.8	.	-1.6	-1.1	-1.2
O=C(NC1CCCCN(Cc2ccc(Cl)cc2)C1=O)c1cccc2nsnc12 (centres undefined)	0.1	.	-0.2	-0.4	-1.4
CCCC(=O)N1CCC(C(=O)NC2CCCc3ccccc32)CC1 (centres undefined)	-0.4	.	-1.7	-2.2	-0.6
COc1cccc(-c2nnc(SCC(=O)Nc3cccc4ccccc34)n2Cc2ccco2)c1	-2.1	.	-1.7	-3.1	-1.8
CN(C(=O)c1cc(-c2ccccc2)on1)C1CCCCC1	11.4*	3.3	0.0	2.2	2.8
O=C(COC(=O)CNS(=O)(=O)c1ccc(Br)cc1Cl)NCCc1ccccc1	2.0	-0.3	1.4*	2.3	-4.0
COc1cc(/C=C/c2ccc3cccc(O)c3n2)cc(Br)c1OC	11.5*	1.7	-0.2	0.5	0.5
COc1ccc(-c2c(C)nc3c(-c4ccsc4)cnn3c2N)cc1	7.0	5.2*	-0.6	3.1	1.7
COc1cc(C(=O)N/N=C/c2ccc(OC(=O)c3ccccc3)c(OC)c2)ccc1O	3.6	-0.2	-1.2	-0.3	-0.8
Cc1onc(-c2ccccc2)c1CNC(=O)C1COc2ccccc2O1 (centres undefined)	1.2	4.6*	-1.7	-0.1	-0.1
CCC[C@@H](/C=C/C(=O)OC(C)(C)C)Sc1ccc(OC)cc1	4.3	.	-0.9	-0.8	1.1
Nc1c(C(=O)c2cccs2)oc2ccccc12	6.6	0.8	-0.4	6.1*	0.7
O=C(N/N=C/C(Br)=C\c1ccccc1)c1cccs1	9.1	.	-0.2	4.0	2.0
COc1ccc(-n2nc3ccccc3n2)cc1	3.7	0.7	0.3	1.9	0.2
Cc1cnc(NC(=O)CC2CCCC2)s1	10.5*	4.2	-0.9	3.2	2.6
N/C(=N\NC(=O)c1cccs1)c1cc2ccccc2oc1=O	11.2*	3.5	-0.1	3.1	1.9
O=C1C2CSCN2C(=O)CN1CCCN1CCN(C(c2ccccc2)c2ccccc2)CC1 (centres undefined)	-0.6	-0.5	1.2*	-0.4	-0.2
CN(CCO)c1cccc2c1S(=O)(=O)N(Cc1cn(Cc3ccc(F)cc3)nn1)Cc1ccccc1O2	-2.4	.	-1.2	-2.8	-0.6
C=CCn1c(C)cc(C(=O)CSc2nnc(C3CC3)n2C2CC2)c1C	3.2	0.3	-0.2	-0.2	4.2*
COC(=O)c1ccccc1NC(=O)C1CCN(c2ncnc3c2nc2n3CCCCC2)CC1	3.1	4.8*	-1.0	-0.2	-0.2
CN(CC(=O)Nc1ccccc1C(F)(F)F)C(=O)c1ccc(N2C(=O)CCC2=O)cc1	-1.9	4.5*	-1.6	-0.1	1.2
O=C(c1ccccn1)C1CCCN(Cc2nc(Cc3cccc(F)c3)no2)C1 (centres undefined)	-5.3	4.4*	-1.0	-3.2	-0.6
COc1ccc(Br)cc1-c1noc(-c2ccccc2F)n1	-1.7	-0.8	-0.8	-0.2	0.2
O=C(c1cc2ccccc2oc1=O)N(Cc1ccco1)C1CCS(=O)(=O)C1 (centres undefined)	12.9*	0.9	0.3	4.8	1.5
C=CCC(=O)NC(C)c1cnn(-c2ccccc2C)c1C (centres undefined)	2.4	0.9	1.0*	3.1	-0.5
SMILES	hgDAF12 agonist	DAX1 inh-1	ssDAF12 agonist	hcDAF-12 act	DAX1 inh-2
CC(=O)CCc1oc2ccc(C)cc2c1Cc1ccccc1	4.7	-0.1	1.6*	6.5*	0.3
Cc1cc(Nc2ccc(F)cc2F)n2nc(C)nc2n1	1.6	4.9*	-0.5	4.0	1.3
O=C(OCC#CCSc1nnc(-c2cccc3ccccc23)o1)c1ccc(OC(F)(F)F)cc1	0.4	.	-1.9	-0.6	.
Cc1ccc(-c2nnc(/C=C/c3ccccc3)o2)cc1	10.8*	0.3	-1.0	2.6	2.0
CCC(C)(C(=O)NC1CCCCC1)N(C(=O)c1ccccn1)c1ccccc1 (centres undefined)	0.6	-0.3	-1.0	1.5	-0.6
CN1C(=O)Nc2cccc3cccc1c23	-2.3	4.4*	-0.3	3.5	-0.4
COc1ccccc1-n1cc(-c2ccc(Cl)cc2)[nH]c1=O	-1.2	0.0	-1.4	6.4*	-0.4
O=C(Nc1cccnc1Cl)c1cccnc1Cl	-0.4	-0.3	-1.6	-0.7	-0.5
C[C@H]1C(=O)CC[C@@]23CCCN2C(=O)CCC[C@@H]13	-1.4	.	-1.8	-1.0	.
O=C1C2C3C=CC(C4CC34)C2C(=O)N1/N=C/c1c[nH]c2ccccc12 (centres undefined)	10.5*	1.2	2.2*	6.0*	0.0
COc1ccccc1N/N=C1\COC(C)(C)CC1=O	1.1	4.8*	-1.1	-0.1	-0.1
CCOc1ccc(C(=O)Nc2ccc(Cl)cn2)cc1Cl	12.6*	1.6	-0.1	1.4	2.9
O=C(Cn1cnc2ccccc2c1=O)c1ccc2c(c1)OCCO2	11.4*	2.2	-0.4	3.2	2.4
COc1ccc(N/C=C/C(=O)c2ccc(C)cc2)c([N+](=O)[O-])c1	7.3	3.0	0.0	1.2	3.6*
O=C(O)CSc1nc2ccccc2[nH]1	0.4	-1.4	-0.5	-0.5	0.6
CC(=O)Nc1ccc2nc3ccccc3nc2c1	5.4	0.6	0.0	3.9	0.7
CCC1=NN=C(c2ccc(F)cc2)C(c2c[nH]c3ccccc23)N1O (centres undefined)	5.4	-0.1	0.9*	4.5	-0.6
CCCC/C(O)=C1\C(=O)CC(C)(C)CC1=Nc1ccccc1OC	-2.6	-1.0	-1.8	-2.8	0.5
O=C1C=CC(=O)N1c1ccccc1N1C(=O)C=CC1=O	-1.4	4.3*	0.1	-1.6	4.0*
Cc1cccc(CCNC(=O)Cn2ncc3c2-c2cc(C)ccc2OC3)c1	-2.7	.	-1.9	-3.1	-1.5
c1csc(-c2ccn[nH]2)c1	1.6	-0.7	-0.8	-0.4	1.0
O=C(c1cccs1)n1nc(-c2ccccc2)nc1NCc1ccco1	-2.9	0.1	-1.0	-1.6	-0.3
Cc1ccc(C(C)(C)NC(=O)C2CCC(=O)N(CCCN3CCOCC3)C2)cc1 (centres undefined)	-0.2	0.5	-1.1	0.5	0.2
Cc1ccc(NC(=O)CCNC(=O)c2ccc(Cl)cc2)cc1C	-0.5	0.1	-0.7	0.0	-0.5
O=C1NC[C@@H](CCCCN2C[C@H](Cc3ccccc3)N(CCc3ccccc3)C(=O)C2=O)N(Cc2ccccc2)C1=O	-1.1	.	-0.9	-1.1	-0.8
COc1ccc(S[C@]2(C(=O)N3CCCC3)CC(=O)N(C(=O)C3CC3)[C@@H]2c2ccc(OC)cc2)cc1	1.4	.	-0.8	-1.0	-1.8
